Common to all, as to experiment: NCI-60 one-dose screen, 48 h (100 = growth as untreated, 0 = no growth, -100 = all killed)
What all share (details): 10 µM unless noted

Experiment [1] concerns SR leukemia.
For experiment [2], the system named is RPMI-8226 leukemia.
In experiment [3] the test system is OVCAR-8 ovarian.
Experiment [4] concerns OVCAR-5 ovarian.
The test system of experiment [5] is OVCAR-4 ovarian.
Experiment [6] has as its system SK-OV-3 ovarian.
The subject of experiment [7] is IGROV1 ovarian.
Experiment [8] deals with OVCAR-3 ovarian.
Experiment [9] relates to HS 578T breast.
The test system of experiment [10] is NCI/ADR-RES ovarian.
Experiment [11] has as its system T-47D breast.
Experiment [12] deals with BT-549 breast.
In experiment [13] the test system is MDA-MB-435 melanoma.
The subject of experiment [14] is MCF7 breast.
In experiment [15] the test system is HCT-116 colon.
Experiment [16] has as its system HCC-2998 colon.
Experiment [17] deals with KM12 colon.
In experiment [18] the test system is SW-620 colon.

“And” between values parts separate entries of the source, which are not always exact repeats. Equal values may be shown once. Compounds without any hit were thinned out: in the full panel of roughly 83,000, 20% have a hit.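 Growth was measured after 48 h exposure to one concentration of compound in 96-well plates. Values under 10 count as active.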 Values without a mark were called inactive. The source made the active and inactive calls.

Consider 8 molecules from PubChem BioAssay (NCI).

On to `Nc1c(S(=O)(=O)O)cc(Br)c2c1C(=O)c1ccccc1C2=O`, for which the growth in experiment [1] was 93.8% and 91.4%; in experiment [2], 96.7% and 104%; in experiment [3] it was 106% and 92.1%; in experiment [4] it was 113% and 101%; in experiment [5], 101% and 111%; in [6], 85.6% and 102%. The growth is 105% and 88.9% in [7]; 102% and 121% in experiment [8]; 112% and 94.3% in [9]; 108% and 115% in experiment [10]; 90% and 96.7% in experiment [11]; 110% in [12]. Also, the growth was 105% and 115% in experiment [13]; 96.8% and 93.8% in [14]; 109% in experiment [15]; 108% and 109% in experiment [16]; 104% and 108% in [17].
Take `O=[N+]([O-])c1ccc(NC2CCCCC2)nc1`: the growth in [1] is 98.1%; in experiment [2] it was 111% and 101%; in [3] it was 118% and 101%; in experiment [4], 104% and 100%; in experiment [5], 109%; in [6] it was 108%. For the same molecule, the growth is 116% and 104% in experiment [7]; 112% and 114% in [8]; 100% and 101% in experiment [9]; 105% and 103% in experiment [10]; 102% in experiment [11]; 114% and 106% in experiment [12]. The growth is 102% and 112% in experiment [13]; 103% and 109% in [18]; 105% and 96.3% in [16]; 111% and 103% in experiment [17].
Consider `CS(=O)(=O)c1nsc(N)n1`, for which the growth in experiment [1] was 98.8%; in experiment [2], 106%; in experiment [3], 104%; in [4], 97.3%; in experiment [5], 103%; in experiment [6], 95.4%. The growth was 101% in [7]; 107% in [8]; 103% in [9]; 104% in experiment [10]; 95% in experiment [11]; 107% in [12]. Further, the growth in [13] was 107%; in [14], 99.8%; in experiment [15] it was 103%; in experiment [16] it was 98.4%; in experiment [17] it was 105%.
As to `O=c1[nH]nnc2cc(Cl)ccc12`, the growth in experiment [1] was 117% and 102%; in experiment [2], 112% and 109%; in experiment [3] it was 95.2% and 98.2%; in experiment [4] it was 103% and 96.5%; in [5], 124% and 98.8%; in [6], 114% and 117%. Moreover, the growth was 104% and 116% in [7]; 100% and 123% in experiment [8]; 126% and 123% in experiment [9]; 106% and 97.5% in experiment [10]; 106% and 98.4% in experiment [11]; 110% in [12]. The growth is 104% and 102% in [13]; 114% and 94.5% in [14]; 109% and 98.7% in experiment [16]; 101% and 102% in [17].
As for `Oc1ccc(O)c(-c2ccccc2)c1`, the growth was 4.96% (active) in experiment [1]; 42% in experiment [2]; 62.9% in experiment [3]; 102% in experiment [4]; 53.8% in experiment [5]; 83.3% in [6]. Besides, the growth in experiment [7] is 47%; in experiment [8] it was 20.5%; in [9], 76.5%; in experiment [10], 50.6%; in experiment [11], 47.1%; in experiment [12], 55.3%. For the same molecule, the growth in experiment [13] was 81.8%; in experiment [18], 78.7%; in experiment [15], 47.1%; in [16] it was 65.6%; in experiment [17], 40.8%.
Regarding `CN(C)C(=S)N(C)C`, the growth in experiment [1] was 94.9%; in [2] it was 98.2%; in [3], 109%; in experiment [4] it was 105%; in experiment [5], 101%; in [6] it was 99.7%. Besides, the growth in experiment [7] is 153%; in experiment [8], 107%; in experiment [9], 157%; in [10] it was 102%; in [11], 98.5%; in [12], 107%. The growth was 112% in [13], 107% in experiment [14], 103% in experiment [16] and 109% in experiment [17].
With `COc1ccc(C(=O)C(O)c2ccc(OC)cc2)cc1` (stereo not drawn), the growth in experiment [1] was 102% and 94%; in [2], 112% and 106%; in experiment [3], 99.8% and 101%; in experiment [4] it was 111% and 109%; in experiment [5] it was 103% and 102%; in experiment [6], 106% and 101%. The growth is 102% and 110% in experiment [7]; 112% and 107% in [8]; 112% and 102% in [9]; 102% in [10]; 103% and 92.8% in experiment [11]; 109% and 98.9% in experiment [12]. Moreover, the growth was 117% and 111% in experiment [13]; 105% and 107% in experiment [18]; 102% and 93% in [15]; 111% and 108% in experiment [16]; 110% and 99.8% in experiment [17].
In the case of `N#Cc1c(N)nc2c(c(-c3ccc(Cl)cc3)nn2-c2ccccc2)c1C#N`, the growth in [1] is 104% [100 µM]; in experiment [2], 108% [100 µM]; in experiment [3] it was 99.8% [100 µM]; in [4] it was 123% [100 µM]; in [5], 111% [100 µM]; in experiment [6], 94.8% [100 µM]. For the same molecule, the growth in experiment [7] was 99.2% [100 µM]; in experiment [8], 122% [100 µM]; in experiment [9] it was 83.9% [100 µM]; in [10] it was 101% [100 µM]; in experiment [11], 97.4% [100 µM]; in experiment [12], 94.2% [100 µM]. Also, the growth in [13] is 104% [100 µM]; in experiment [18], 107% [100 µM]; in experiment [15], 94.7% [100 µM]; in experiment [16] it was 111% [100 µM]; in experiment [17] it was 103% [100 µM].
